Experimental data taken from PubChem BioAssay AID2284333 (EPA ToxCast).
Inconclusive results are not listed. The source made the active and inactive calls. The calls were made as follows: active = hit-call score of the fitted dose curve at least 0.9, where 1 is the maximum; inconclusive = response in the unintended direction; inactive = score below 0.9.

biological target: rainbow trout Glucocorticoid Receptor (GR), nr3c1 (gene 100136786) (UniProt P49843); assay: ATG_rtGR_EcoTox2: Attagene TRANS-FACTORIAL EcoTox-2 HepG2 Assay for rainbow trout Glucocorticoid Receptor (GR)
Sequence (P49843 whole entry, looked up): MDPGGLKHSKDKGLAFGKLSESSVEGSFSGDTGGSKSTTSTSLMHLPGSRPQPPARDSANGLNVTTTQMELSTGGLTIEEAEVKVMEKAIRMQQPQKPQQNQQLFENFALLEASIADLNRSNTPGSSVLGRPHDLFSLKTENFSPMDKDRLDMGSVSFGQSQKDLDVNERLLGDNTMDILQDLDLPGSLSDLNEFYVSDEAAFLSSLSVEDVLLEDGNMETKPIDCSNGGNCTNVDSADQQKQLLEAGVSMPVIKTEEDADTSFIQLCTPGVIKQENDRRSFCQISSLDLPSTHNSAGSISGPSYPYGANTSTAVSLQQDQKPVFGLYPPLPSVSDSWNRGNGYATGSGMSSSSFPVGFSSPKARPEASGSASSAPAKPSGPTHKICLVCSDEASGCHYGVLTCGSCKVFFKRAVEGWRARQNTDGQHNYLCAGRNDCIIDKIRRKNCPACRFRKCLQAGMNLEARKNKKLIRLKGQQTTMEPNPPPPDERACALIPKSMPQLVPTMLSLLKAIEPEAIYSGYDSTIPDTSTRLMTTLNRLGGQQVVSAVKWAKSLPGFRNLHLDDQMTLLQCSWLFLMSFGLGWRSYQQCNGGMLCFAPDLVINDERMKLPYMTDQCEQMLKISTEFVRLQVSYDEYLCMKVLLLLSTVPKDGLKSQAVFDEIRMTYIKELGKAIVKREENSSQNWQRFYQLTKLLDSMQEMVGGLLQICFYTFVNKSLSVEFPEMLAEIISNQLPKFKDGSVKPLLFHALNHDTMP
Method: ATG_EcoTox2 is a cell-based, multiplexed assay created by modifying the existing Attagene TRANS-FACTORIAL system to include a panel of nuclear receptors from some or all the following species: human (Homo sapiens), african clawed frog (Xenopus laevis), rainbow trout (Oncorhynchus mykiss), japanese medaka (Oryzias latipes), and zebrafish (Danio rerio). The ECOTOX2-FACTORIAL format uses HepG2, a human liver cell line, with measurements taken at 24 hours after chemical dosing in a 24-well plate. ATG_rtGR_EcoTox2 is one of 29 assay components calculated in the ATG_EcoTox2 assay. It is designed to make measurements of mRNA induction, a form of inducible reporter, as detected with fluorescence intensity signals by Reverse transcription polymerase chain reaction (RT-PCR) and Capillary electrophoresis technology.The assay endpoint ATG_rtGR_EcoTox2 was analyzed in the positive analysis fitting direction relative to DMSO as the negative control and baseline of activity. Using a type of inducible reporter, measures of mRNA for gain-of-signal activity can be used to understand the reporter gene at the transcription factor-level as they relate to the gene for glucocorticoid receptor. Furthermore, this assay endpoint can be referred to as a primary readout, because this assay has produced multiple assay endpoints where this one serves a reporter gene function. To generalize the intended target to other relatable targets, this assay endpoint is annotated to the nuclear receptor intended target family, where the subfamily is steroidal.
Human liver HepG2 cells are transiently transfected with multiple reporter transcription units (MRTUs) in 6-well plates using FuGene 6 reagent (Roche; 3 ml FuGene/1 mg DNA). The MRTU constructs are regulated by a cis-regulating element (promoter). Each RTU expresses a GAL4-UAS that regulates the transcription of a nearby target reporter gene sequence. A major difference between the CIS and TRANS system is that in CIS activities of endogenous TFs are measured, whereas the TRANS assay evaluates changes in activities of exogenous, chimeric NR-Gal4 proteins. […] At the end of 24 hour incubation, total RNA was isolated using TriZol reagent (Invitrogen). The isolated RNA is then reverse-transcribed using oligo(dT) primer and Mo-MLV reverse transcriptase (Invitrogen) with DNAse I (Ambion) treatment for 30 min. The one-tenth of the produced cDNA was amplified by PCR using Taq DNA polymerase (Invitrogen) and two reporter sequence-specific primers. […] The fragments were purified using Qiaquick PCR columns (Qiagen), analyzed on an ABI 3130xL genetic analyzer (Applied Biosystems) with peak positions identified by using a set of X-rhodamine (ROX)-labeled MapMarker1000 molecular weight standards (BioVentures). […]

SMILES	outcome
O=C(O)C(F)(F)C(F)(F)C(F)(F)C(F)(F)C(F)(F)C(F)(F)C(F)(F)F	inactive
CCCCOCN(C(=O)CCl)c1c(CC)cccc1CC	inactive
O=S(=O)(O)C(F)(F)C(F)(F)C(F)(F)C(F)(F)C(F)(F)C(F)(F)F	inactive
[Cl][Sn]([c]1ccccc1)([c]1ccccc1)[c]1ccccc1	inactive
